Assay results published in PMC4336329 (PLoS ONE, 2015).
Among all 310,000 compounds or so, about 14,000 (4.5%) showed an effect of 50% or more. The effect is printed as a negative number. The sample as a whole holds a higher share of strong results than the screen did.

target: human ether-à-go-go-related gene (hERG) potassium channel (human, UniProt Q12809); assay: primary screen, population patch clamp on CHO cells stably expressing hERG; higher = less effect of the substance
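Further: peak tail current of the secondary pulse compared with the same well before compound.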

human ether-à-go-go-related gene (hERG) potassium channel, sequence (Q12809 whole entry, looked up): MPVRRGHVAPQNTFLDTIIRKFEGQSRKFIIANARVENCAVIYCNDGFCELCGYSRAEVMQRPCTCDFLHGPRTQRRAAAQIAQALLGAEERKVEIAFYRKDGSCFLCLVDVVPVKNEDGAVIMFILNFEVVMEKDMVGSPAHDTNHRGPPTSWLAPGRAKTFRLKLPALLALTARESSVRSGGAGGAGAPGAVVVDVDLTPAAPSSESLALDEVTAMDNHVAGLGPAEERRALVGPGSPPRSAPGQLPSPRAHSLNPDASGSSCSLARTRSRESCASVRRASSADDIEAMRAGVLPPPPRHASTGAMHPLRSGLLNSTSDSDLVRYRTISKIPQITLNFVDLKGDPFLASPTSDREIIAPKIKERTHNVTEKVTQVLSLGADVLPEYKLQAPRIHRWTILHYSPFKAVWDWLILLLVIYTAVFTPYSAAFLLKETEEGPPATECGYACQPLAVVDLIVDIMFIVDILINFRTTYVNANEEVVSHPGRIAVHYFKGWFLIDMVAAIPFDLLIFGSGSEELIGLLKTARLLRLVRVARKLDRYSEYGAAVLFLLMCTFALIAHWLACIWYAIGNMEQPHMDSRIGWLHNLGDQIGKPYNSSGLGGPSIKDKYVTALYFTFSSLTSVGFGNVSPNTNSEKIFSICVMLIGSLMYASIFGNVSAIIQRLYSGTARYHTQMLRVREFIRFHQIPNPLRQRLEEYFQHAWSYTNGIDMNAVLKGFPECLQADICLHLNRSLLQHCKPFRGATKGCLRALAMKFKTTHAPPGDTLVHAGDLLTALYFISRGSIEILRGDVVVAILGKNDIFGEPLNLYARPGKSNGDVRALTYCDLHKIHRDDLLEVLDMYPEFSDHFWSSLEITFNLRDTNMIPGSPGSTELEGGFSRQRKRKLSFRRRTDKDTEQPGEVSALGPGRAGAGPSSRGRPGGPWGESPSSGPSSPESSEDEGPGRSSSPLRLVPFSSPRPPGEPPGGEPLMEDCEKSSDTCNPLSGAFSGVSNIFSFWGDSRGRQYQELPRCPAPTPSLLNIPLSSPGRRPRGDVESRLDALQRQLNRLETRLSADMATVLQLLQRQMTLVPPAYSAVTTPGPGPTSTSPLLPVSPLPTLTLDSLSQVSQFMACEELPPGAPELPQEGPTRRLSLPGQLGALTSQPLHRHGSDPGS

SMILES | hERG current change (%, negative = inhibition) at 10uM
CCn1cc(CN2CCCC(C(=O)Nc3ccc(-c4cscn4)cc3)C2)c(C)n1 (stereo not drawn) | -8.71%
COc1ccc(C(CNC(=O)COc2cc(C)ccc2Cl)N2CCCCC2)cc1 (stereo not drawn) | 1.57%
COc1cccc(NC(=O)C(C)Sc2nnc(C3CC3)n2C2CC2)c1 (stereo not drawn) | -67%
CCOC(=O)c1ccc(N=C2C(=S)N(c3ccc(C(=O)OCC)cc3)C(=N)N2/N=C/c2ccccc2)cc1 | -52.7%
CCOCCn1c(CN2CCN(c3ccc(F)cc3)CC2)nc2c1c(=O)n(C)c(=O)n2C | -56.2%
Cc1cc(C)cc(NC(=S)N2CCN(c3ncccn3)CC2)c1 | 13%
CCN(CC)CCNC(C(=O)Nc1ccc([N+](=O)[O-])cc1Br)c1ccccc1 (stereo not drawn) | -77%
O=C(O)c1cccc(Cn2c(Cl)c(/C=N/NC(=O)c3ccccc3O)sc2=O)c1 | 12.6%
COc1cc(/C=N/O)ccc1OCc1ccc([N+](=O)[O-])cc1 | -23.5%
O=C(O)c1ccccc1C(=O)N1N=C(c2ccccc2)CC1c1ccccc1O (stereo not drawn) | 6.81%
Cc1cc(C)n2cc(CSc3nnnn3-c3ccccc3C)nc2n1 | -58.3%
Cl.OC(c1cccc(Cl)c1)(c1cccc(Cl)c1)C1CN2CCC1CC2 (stereo not drawn) | -81.8%
Cc1ccccc1NC(=S)N(CCCN1CCCCC1)Cc1ccco1 | -45.4%
COP(=O)(OC)C(Nc1ccccn1)c1ccccc1 (stereo not drawn) | 26.6%
O=C(NCCOCCOCCNC(=O)c1ccccc1)c1ccccc1 | 12.7%
Cc1ccc(NC(=O)CN2C(=O)NC3(CCCc4ccccc43)C2=O)c([N+](=O)[O-])c1 (stereo not drawn) | -75.6%
CCOC(=O)/C(=C/c1ccc(F)cc1)NC(C)=O | -7.91%
CN1/C(=C/C=C(C#N)C#N)C(C)(C)c2ccccc21 | 14.7%
CC(C)Oc1cccc(C(=O)C2CCCN(C(=O)c3ccc4c(c3)OCO4)C2)c1 (stereo not drawn) | -26.9%
CCOC(=O)[C@@H]1[C@H]2COc3ccc(Br)cc3[C@@H]2N2C(=O)N(c3ccc(C)cc3)C(=O)[C@]12C | 5.6%
CCn1cc(/C=C(\NC(=O)c2cc(OC)c(OC)c(OC)c2)C(=O)NCCN2CCOCC2)c2ccccc21 | 10.8%
CC(C)N1CCC(N2CCN(Cc3ccc(-c4ccc(Cl)cc4)o3)CC2CCO)CC1 (stereo not drawn) | -64.5%
S=c1[nH]nc(Cc2cccs2)n1-c1cccc2ccccc12 | -10.4%

SMILES | hERG current change (%, negative = inhibition) at 10uM
CCCCC1OC23CCCCC2C(C#N)(C(=N)O3)C1(C#N)C#N (stereo not drawn) | 4.17%
Cc1ccc(S(=O)(=O)NCc2n[nH]c(=S)n2C)cc1 | 21%
CSc1nncc(-c2ccc(F)c(F)c2)n1 | 10.8%
CC(C)Cc1cc(CN2CCCC(CO)(Cc3cccc(Cl)c3)C2)[nH]n1 (stereo not drawn) | -52.5%
CSc1ccc(CNC(=O)C2Cc3cc(S(=O)(=O)N4CCCCC4)ccc3N2C(C)=O)cc1 (stereo not drawn) | -57.1%
CC(C)(Oc1ccc(Cl)cc1)C(=O)OCC(=O)N1CCN(c2ccccc2)CC1 | -7.02%
O=C(NCc1ccco1)c1cc(-c2cccs2)nc2ccccc12 | -1.68%
Cc1ccc(C(=O)c2cc([N+](=O)[O-])ccc2N2CCN(C)CC2)cc1 | -64.5%
CCN(CC)CCNC(=O)c1ccc(NC(=O)c2cn(-c3ccccc3)nc2-c2cccs2)cc1 | -32.7%
Cc1ccc2oc(=O)c3cc(C(=O)NCCCN4CCN(C)CC4)sc3c2c1 | -5.62%
COc1cccc(OCc2cc(C(=O)N3CCN(C4CCCCC4)C(=O)C3)no2)c1 | -3.09%
CSc1nc(C)cc(C)c1C(N)=O | 8.49%
O=C(CSc1nc(=O)n2ccccc2n1)N1N=C(c2cccs2)CC1c1ccc(F)cc1 (stereo not drawn) | -52.2%
O=C(NCC(O)c1ccc([N+](=O)[O-])cc1)c1cccc(S(=O)(=O)N2CCOCC2)c1 (stereo not drawn) | -13%
COc1cc(/C=C/C(=O)O)cc(S(=O)(=O)Nc2ccc3cn[nH]c3c2)c1OC | 9.74%
COc1ccc(CCN(C)C(=O)c2cc(=O)c3ccccc3o2)cc1OC | 7.6%
Cc1ccc(CN2CCN(Cc3cc4ccccc4o3)CC2CCO)cc1 (stereo not drawn) | -43.1%
COc1ccc(NC(=O)c2ccco2)cc1NC(=O)c1cccc(OC(C)C)c1 | -96.7%
COc1ccccc1NC(=O)CN1CCN(c2ccccc2)CC1 | -12.7%
Cc1ccc(-c2cc(C(=O)NCCCn3ccnc3)no2)cc1 | -42.9%
O=c1cnn(-c2ccccc2)c(-c2ccccc2)c1 | 3.33%
CCc1ccc2c(c1)C(c1ccc([N+](=O)[O-])cc1)=NNC(c1ccc(F)cc1)=N2 | -7.54%
Cc1cc(NC(=O)c2ccc(Cl)cc2)n(-c2ccccc2)n1 | -1.41%

SMILES | hERG current change (%, negative = inhibition) at 10uM
COCCCNS(=O)(=O)c1ccc2c(c1)OCCO2 | 6.53%
CCOC(=O)C(C)Sc1nc2c(c(=O)[nH]c(=O)n2C)n1Cc1ccc(Cl)cc1 (stereo not drawn) | -75%
O=C(Nc1ccccn1)c1cccc(S(=O)(=O)N2CCCC2)c1 | 9.44%
O=C(Nc1ccc(Cl)cc1C(=O)NCC1CCCO1)c1ccc(Cl)cc1Cl (stereo not drawn) | -10.2%
COc1ccc(C2CC(c3cccs3)=NN2C(=O)CSC2=NCCS2)cc1 (stereo not drawn) | -11%
CCN(CC)C(=O)COc1ccc(/C(C)=N/NC(=O)c2ccccc2Br)cc1 | 8.89%
Fc1cccc2sc(Nc3nc4cc5c(cc4s3)OCO5)nc12 | 20.3%
Cc1oc2cc(Br)c(O)c(Br)c2c1-c1ccccc1 | -13.5%
CC(C)c1ccc(OCC(O)CN2CCN(c3ccccn3)CC2)cc1.Cl (stereo not drawn) | -63.7%
CCN(CC)S(=O)(=O)c1ccc(OC)c(NS(=O)(=O)c2ccc(F)cc2)c1 | -10.5%
COC(=O)CCC(=O)OC1(C)C(=O)C2=CN(CC3CC3)C(c3ccc(OC)cc3)=CC2=C(Br)C1=O (stereo not drawn) | 4.74%
CC1(C)Cc2c(cnn2-c2ccc(F)cc2)C(NC(=O)c2cnccn2)C1 (stereo not drawn) | -37.6%
CN1CCN(CCCN2c3ccccc3Sc3ccc(S(=O)(=O)N(C)C)cc32)CC1.CS(=O)(=O)O | -57.4%
CCOc1ccccc1NC(=O)CCS(=O)(=O)c1ccc(OC)cc1 | -0.411%
O=C(NC1CCCCC1)N1CCc2[nH]c3ccccc3c2C1 | 3.15%
COc1ccc(Nc2nc(C)cc(C)n2)cc1Cl.Cl | 0.588%
Cc1cc(C)n(CCc2nc(-c3cccs3)cs2)n1 | 3.48%
CC(=O)N(Cc1cccnc1)c1cccc(-c2nc3ccccc3s2)c1 | -51.1%
COc1ccc2nc(/N=C/c3c(O)n(-c4cccc(Cl)c4)c(=O)[nH]c3=O)sc2c1 | 2.53%
Cc1ccc(OCCCCn2cnc3ccccc32)c(C)c1.O=C(O)C(=O)O | -20.5%
CN(CC(=O)Nc1ccc(N2CCOCC2)cc1)C(=O)c1cc(F)c(F)cc1Cl | -38.3%
COc1ccc(CNC2CCSc3ccccc32)cc1OC.O=C(O)C(=O)O (stereo not drawn) | 9.97%
CCN(CC(=O)NCc1ccc(Cl)cc1)C(=O)Cc1ccccc1[N+](=O)[O-] | -63.4%

SMILES | hERG current change (%, negative = inhibition) at 10uM
OC(c1cc(-c2ccc(Cl)cc2)nc2ccccc12)C1CCCCN1 (stereo not drawn) | -52.6%
Cc1ccsc1C1C(C#N)=C(N)Oc2n[nH]c(C)c21 (stereo not drawn) | 18.7%
CCn1c(SCC(=O)N2CCCC2)nc2ccccc2c1=O | -23%
COc1ccccc1C(=O)NC(=O)COC(=O)c1oc2ccccc2c1C | 1.8%
COc1ccc(-c2cccc(NS(=O)(=O)c3ccc([N+](=O)[O-])cc3)c2)nn1 | -15.2%
CCN1CCC(NCCc2ccc(F)cc2)CC1 | -0.893%
CCOC(=O)CN1C(=O)N[C@@H](c2cccc(C(F)(F)F)c2)C(C(C)=O)=C1C | 11.8%
CCOC(=O)C1CCCN(c2c(Nc3ccc(C)c(C)c3)c(=O)c2=O)C1 (stereo not drawn) | -25.1%
Cc1cccc(NC(=O)NNS(=O)(=O)c2ccc(F)cc2)c1 | -1.81%
Cc1cccc(NS(=O)(=O)c2cccc3cccnc23)n1 | 4.27%
CCN1C(=O)/C(=C\N2CCN(c3ccc(F)cc3)CC2)SC1=S | 15.5%
Cc1cc([N+](=O)[O-])nn1CC(=O)Nc1ccc(F)cc1 | 6.31%
O=C(CSc1nncn1-c1ccccc1)Nc1ccc(N2CCOCC2)cc1 | 3%
Cc1ccc2c(c1)N(CCC(=O)N1CCC3(CC1)OCCO3)C(=O)CO2 | -16.8%
COc1ccc(-c2cc(=Nc3ccc(C(=O)O)cc3)c3cc(C)ccc3o2)cc1 | 12.7%
CN1CCN(C(=S)NC(=O)c2ccccc2Br)CC1 | 11.2%
O=C(CSc1nnc(-c2ccncc2)o1)Nc1nncs1 | 15.5%
Nc1cccc(S(=O)(=O)Nc2ccccc2)c1 | 25.5%
CC1(c2ccc(OC(F)F)cc2)NC(=O)N(CC(=O)Nc2cccc(F)c2)C1=O (stereo not drawn) | 2.79%
CN(Cc1ccccc1)S(=O)(=O)c1ccc(Cl)c(C(=O)NCc2ccc3c(c2)OCO3)c1 | 5.48%
CN(CC(O)COCc1cccs1)C1CCCCC1 (stereo not drawn) | -12.1%
